ChEMBL document CHEMBL1961873, “Compounds: GSK PKIS; Assays: Nanosyn kinase panel” (2012)

What was measured:
[1] = molecular target: Tyrosine-protein kinase SYK (Homo sapiens) (UniProt P43405); conditions: at 1 µM
[2] = molecular target: T1, Tyrosine-protein kinase Tec (Homo sapiens) (UniProt P42680); conditions: at 0.1 µM
T1 sequence (whole entry): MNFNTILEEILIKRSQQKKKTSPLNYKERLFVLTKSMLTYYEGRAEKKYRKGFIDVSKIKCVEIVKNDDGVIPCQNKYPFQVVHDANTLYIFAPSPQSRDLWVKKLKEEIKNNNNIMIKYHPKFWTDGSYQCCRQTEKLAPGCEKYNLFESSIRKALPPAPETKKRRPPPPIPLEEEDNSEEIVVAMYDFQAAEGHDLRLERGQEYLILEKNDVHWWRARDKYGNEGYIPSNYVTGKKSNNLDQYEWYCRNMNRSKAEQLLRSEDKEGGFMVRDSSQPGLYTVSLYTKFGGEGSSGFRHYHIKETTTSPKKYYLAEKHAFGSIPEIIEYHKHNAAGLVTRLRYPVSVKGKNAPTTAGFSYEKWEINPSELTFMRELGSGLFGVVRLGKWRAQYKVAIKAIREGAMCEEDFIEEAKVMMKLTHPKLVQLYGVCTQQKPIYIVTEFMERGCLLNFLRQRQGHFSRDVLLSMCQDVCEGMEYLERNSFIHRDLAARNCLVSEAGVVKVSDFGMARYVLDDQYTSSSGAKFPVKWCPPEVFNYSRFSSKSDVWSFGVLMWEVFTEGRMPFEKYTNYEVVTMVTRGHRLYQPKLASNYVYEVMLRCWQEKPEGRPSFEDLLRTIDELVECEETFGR

[3] = molecular target: T1, Tyrosine-protein kinase Tec (Homo sapiens); conditions: at 1 µM
[4] = molecular target: Angiopoietin-1 receptor (Homo sapiens) (UniProt Q02763); conditions: at 0.1 µM
[5] = molecular target: Angiopoietin-1 receptor (Homo sapiens) (UniProt Q02763); conditions: at 1 µM
[6] = molecular target: T2, Non-receptor tyrosine-protein kinase TNK1 (Homo sapiens) (UniProt Q13470); conditions: at 0.1 µM
T2 sequence (whole entry): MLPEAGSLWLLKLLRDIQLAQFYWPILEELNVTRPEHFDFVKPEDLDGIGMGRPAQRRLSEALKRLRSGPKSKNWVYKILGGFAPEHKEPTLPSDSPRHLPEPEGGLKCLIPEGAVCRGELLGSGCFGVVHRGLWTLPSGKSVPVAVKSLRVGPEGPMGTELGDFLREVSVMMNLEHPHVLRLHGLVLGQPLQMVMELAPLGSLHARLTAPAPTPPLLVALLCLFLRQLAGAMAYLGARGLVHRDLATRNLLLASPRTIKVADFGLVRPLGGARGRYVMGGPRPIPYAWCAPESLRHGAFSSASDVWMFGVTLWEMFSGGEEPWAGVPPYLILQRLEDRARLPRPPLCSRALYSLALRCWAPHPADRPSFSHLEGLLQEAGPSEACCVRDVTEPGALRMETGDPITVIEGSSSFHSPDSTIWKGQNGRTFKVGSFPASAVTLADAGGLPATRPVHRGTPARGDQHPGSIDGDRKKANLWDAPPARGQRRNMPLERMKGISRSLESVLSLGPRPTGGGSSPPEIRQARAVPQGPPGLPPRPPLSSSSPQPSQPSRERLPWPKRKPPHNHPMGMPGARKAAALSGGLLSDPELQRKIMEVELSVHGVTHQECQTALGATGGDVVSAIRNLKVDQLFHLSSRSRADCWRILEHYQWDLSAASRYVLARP

[7] = molecular target: T2, Non-receptor tyrosine-protein kinase TNK1 (Homo sapiens); conditions: at 1 µM
[8] = molecular target: Activated CDC42 kinase 1 (Homo sapiens) (UniProt Q07912); conditions: at 0.1 µM
[9] = molecular target: Activated CDC42 kinase 1 (Homo sapiens) (UniProt Q07912); conditions: at 1 µM
[10] = molecular target: High affinity nerve growth factor receptor (Homo sapiens) (UniProt P04629); conditions: at 0.1 µM
[11] = molecular target: High affinity nerve growth factor receptor (Homo sapiens) (UniProt P04629); conditions: at 1 µM
[12] = molecular target: BDNF/NT-3 growth factors receptor (Homo sapiens) (UniProt Q16620); conditions: at 0.1 µM
[13] = molecular target: BDNF/NT-3 growth factors receptor (Homo sapiens) (UniProt Q16620); conditions: at 1 µM
[14] = molecular target: NT-3 growth factor receptor (Homo sapiens) (UniProt Q16288); conditions: at 0.1 µM
[15] = molecular target: NT-3 growth factor receptor (Homo sapiens) (UniProt Q16288); conditions: at 1 µM
[16] = molecular target: T3, Tyrosine-protein kinase TXK (Homo sapiens) (UniProt P42681); conditions: at 0.1 µM
T3 sequence (whole entry): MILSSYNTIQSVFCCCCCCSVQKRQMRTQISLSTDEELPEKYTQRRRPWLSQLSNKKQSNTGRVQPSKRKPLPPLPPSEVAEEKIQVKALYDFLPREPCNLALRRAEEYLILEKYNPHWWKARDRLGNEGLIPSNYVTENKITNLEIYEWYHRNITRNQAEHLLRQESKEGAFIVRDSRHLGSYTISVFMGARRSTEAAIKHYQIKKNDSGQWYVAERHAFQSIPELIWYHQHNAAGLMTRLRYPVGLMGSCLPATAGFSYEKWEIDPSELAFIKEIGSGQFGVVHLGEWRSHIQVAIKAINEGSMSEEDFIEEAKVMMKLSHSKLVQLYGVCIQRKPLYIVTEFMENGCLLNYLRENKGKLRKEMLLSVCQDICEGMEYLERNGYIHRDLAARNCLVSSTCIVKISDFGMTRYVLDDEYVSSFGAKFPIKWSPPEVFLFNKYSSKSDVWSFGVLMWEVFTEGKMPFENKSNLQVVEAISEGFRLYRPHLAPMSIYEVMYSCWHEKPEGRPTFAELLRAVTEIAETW

[17] = molecular target: T3, Tyrosine-protein kinase TXK (Homo sapiens); conditions: at 1 µM
[18] = molecular target: Non-receptor tyrosine-protein kinase TYK2 (Homo sapiens) (UniProt P29597); conditions: at 0.1 µM;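 also: each value is a mean of the inhibition readings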
[19] = molecular target: T4, Dual specificity protein kinase TTK (Homo sapiens) (UniProt P33981); conditions: at 1 µM;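 also: reported figures are mean TTK inhibition at 1 µM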
T4 sequence (whole entry): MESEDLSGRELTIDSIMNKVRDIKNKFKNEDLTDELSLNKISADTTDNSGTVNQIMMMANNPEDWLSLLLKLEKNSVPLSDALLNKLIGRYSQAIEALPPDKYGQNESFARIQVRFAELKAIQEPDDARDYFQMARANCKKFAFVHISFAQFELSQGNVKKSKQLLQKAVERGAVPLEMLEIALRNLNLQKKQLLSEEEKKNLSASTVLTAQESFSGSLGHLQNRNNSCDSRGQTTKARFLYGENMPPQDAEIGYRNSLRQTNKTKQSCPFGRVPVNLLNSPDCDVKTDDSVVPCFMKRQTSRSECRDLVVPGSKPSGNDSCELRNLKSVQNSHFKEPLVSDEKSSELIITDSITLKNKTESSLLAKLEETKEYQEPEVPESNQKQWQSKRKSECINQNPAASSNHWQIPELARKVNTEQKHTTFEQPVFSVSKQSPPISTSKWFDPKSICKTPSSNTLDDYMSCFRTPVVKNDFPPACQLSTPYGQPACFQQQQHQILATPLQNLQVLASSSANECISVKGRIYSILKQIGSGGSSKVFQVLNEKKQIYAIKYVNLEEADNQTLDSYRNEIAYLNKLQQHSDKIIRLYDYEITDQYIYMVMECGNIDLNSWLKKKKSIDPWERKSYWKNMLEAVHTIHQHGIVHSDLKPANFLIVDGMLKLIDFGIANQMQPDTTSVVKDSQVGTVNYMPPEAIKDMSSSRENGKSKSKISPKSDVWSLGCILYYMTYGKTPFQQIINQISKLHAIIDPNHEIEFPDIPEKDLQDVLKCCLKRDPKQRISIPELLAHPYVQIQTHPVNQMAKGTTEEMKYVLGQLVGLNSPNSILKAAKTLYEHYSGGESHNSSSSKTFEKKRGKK

[20] = molecular target: T5, Aurora kinase A (Homo sapiens) (UniProt O14965); conditions: at 0.1 µM;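 also: each reported value is a mean percent inhibition of Aurora-A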
T5 sequence (whole entry): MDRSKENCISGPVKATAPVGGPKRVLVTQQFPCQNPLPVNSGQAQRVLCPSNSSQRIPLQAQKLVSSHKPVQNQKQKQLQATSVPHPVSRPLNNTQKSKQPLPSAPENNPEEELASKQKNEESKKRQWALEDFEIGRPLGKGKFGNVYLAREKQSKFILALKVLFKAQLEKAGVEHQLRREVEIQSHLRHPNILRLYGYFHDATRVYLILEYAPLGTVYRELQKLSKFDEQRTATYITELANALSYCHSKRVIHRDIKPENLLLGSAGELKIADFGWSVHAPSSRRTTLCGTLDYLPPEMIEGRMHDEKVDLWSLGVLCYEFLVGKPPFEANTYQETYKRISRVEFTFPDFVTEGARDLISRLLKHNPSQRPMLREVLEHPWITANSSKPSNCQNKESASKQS

Sequence of Activated CDC42 kinase 1 (Homo sapiens) (Q07912 whole entry, looked up): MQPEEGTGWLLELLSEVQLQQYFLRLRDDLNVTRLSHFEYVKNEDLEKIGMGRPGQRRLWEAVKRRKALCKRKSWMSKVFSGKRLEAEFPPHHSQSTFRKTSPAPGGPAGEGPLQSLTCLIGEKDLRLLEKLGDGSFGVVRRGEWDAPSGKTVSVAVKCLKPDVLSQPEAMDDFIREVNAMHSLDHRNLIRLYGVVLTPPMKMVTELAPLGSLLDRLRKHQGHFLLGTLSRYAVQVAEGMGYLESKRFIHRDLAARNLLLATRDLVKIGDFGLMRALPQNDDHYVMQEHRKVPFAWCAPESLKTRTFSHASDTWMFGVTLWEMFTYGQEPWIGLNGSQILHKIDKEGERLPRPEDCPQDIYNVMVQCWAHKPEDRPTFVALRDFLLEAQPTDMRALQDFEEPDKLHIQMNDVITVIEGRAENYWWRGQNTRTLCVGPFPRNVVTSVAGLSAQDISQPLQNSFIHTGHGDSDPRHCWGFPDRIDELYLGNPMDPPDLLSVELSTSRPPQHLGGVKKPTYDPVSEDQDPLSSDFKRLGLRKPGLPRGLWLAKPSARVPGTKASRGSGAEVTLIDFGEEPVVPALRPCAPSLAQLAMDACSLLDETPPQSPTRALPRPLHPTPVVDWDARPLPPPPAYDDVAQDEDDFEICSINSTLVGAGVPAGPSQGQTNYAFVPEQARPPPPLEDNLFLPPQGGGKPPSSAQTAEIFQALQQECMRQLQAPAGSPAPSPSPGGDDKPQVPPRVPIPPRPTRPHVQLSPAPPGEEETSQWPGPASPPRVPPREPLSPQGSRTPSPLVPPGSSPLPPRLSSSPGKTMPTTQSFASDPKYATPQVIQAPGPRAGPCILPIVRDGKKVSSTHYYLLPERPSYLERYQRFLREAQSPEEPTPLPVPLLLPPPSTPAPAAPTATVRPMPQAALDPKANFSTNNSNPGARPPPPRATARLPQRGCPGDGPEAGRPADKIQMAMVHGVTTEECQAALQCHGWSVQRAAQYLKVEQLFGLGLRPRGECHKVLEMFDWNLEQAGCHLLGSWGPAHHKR
Sequence of NT-3 growth factor receptor (Homo sapiens) (Q16288 32-839 limits assumed): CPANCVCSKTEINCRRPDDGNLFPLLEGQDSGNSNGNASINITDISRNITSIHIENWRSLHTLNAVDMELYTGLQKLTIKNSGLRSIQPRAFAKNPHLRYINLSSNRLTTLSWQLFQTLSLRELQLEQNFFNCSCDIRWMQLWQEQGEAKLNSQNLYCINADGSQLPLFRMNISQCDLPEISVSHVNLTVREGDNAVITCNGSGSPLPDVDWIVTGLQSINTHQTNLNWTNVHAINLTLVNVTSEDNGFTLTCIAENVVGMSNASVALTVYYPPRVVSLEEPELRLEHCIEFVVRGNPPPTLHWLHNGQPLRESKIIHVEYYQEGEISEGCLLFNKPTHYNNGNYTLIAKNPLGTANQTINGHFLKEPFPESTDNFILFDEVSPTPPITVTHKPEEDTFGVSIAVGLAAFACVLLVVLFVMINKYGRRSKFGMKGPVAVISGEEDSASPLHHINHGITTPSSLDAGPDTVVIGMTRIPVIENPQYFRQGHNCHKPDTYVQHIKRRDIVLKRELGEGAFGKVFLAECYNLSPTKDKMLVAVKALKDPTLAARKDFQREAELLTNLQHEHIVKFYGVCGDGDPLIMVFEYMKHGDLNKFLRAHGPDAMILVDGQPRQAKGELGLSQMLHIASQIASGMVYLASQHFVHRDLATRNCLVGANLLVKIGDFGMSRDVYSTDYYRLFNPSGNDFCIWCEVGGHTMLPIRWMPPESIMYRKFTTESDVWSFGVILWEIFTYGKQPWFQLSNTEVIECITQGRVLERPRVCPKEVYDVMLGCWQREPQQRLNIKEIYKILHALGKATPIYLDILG
Sequence of BDNF/NT-3 growth factors receptor (Homo sapiens) (Q16620 32-822 limits assumed): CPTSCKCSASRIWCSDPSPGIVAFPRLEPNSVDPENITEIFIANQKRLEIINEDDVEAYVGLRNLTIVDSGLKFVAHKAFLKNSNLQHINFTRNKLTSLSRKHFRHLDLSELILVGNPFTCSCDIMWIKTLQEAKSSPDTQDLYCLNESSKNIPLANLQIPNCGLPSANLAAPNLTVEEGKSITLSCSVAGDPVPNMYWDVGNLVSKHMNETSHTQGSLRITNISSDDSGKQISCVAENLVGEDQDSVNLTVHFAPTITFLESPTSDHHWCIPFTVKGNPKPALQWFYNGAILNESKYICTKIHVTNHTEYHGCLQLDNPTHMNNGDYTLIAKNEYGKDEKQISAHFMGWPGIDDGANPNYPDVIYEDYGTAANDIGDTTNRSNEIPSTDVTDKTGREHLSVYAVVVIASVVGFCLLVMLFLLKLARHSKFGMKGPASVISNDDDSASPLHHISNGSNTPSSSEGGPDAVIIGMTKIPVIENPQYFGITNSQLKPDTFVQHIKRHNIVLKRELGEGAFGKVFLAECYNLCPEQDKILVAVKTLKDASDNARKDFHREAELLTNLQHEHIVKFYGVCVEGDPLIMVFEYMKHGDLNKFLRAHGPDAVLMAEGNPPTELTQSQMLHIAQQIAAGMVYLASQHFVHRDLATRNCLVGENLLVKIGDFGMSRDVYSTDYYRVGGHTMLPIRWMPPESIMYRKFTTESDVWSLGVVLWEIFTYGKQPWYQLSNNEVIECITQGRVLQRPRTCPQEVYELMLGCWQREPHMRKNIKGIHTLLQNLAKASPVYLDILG
Sequence of Angiopoietin-1 receptor (Homo sapiens) (Q02763 whole entry): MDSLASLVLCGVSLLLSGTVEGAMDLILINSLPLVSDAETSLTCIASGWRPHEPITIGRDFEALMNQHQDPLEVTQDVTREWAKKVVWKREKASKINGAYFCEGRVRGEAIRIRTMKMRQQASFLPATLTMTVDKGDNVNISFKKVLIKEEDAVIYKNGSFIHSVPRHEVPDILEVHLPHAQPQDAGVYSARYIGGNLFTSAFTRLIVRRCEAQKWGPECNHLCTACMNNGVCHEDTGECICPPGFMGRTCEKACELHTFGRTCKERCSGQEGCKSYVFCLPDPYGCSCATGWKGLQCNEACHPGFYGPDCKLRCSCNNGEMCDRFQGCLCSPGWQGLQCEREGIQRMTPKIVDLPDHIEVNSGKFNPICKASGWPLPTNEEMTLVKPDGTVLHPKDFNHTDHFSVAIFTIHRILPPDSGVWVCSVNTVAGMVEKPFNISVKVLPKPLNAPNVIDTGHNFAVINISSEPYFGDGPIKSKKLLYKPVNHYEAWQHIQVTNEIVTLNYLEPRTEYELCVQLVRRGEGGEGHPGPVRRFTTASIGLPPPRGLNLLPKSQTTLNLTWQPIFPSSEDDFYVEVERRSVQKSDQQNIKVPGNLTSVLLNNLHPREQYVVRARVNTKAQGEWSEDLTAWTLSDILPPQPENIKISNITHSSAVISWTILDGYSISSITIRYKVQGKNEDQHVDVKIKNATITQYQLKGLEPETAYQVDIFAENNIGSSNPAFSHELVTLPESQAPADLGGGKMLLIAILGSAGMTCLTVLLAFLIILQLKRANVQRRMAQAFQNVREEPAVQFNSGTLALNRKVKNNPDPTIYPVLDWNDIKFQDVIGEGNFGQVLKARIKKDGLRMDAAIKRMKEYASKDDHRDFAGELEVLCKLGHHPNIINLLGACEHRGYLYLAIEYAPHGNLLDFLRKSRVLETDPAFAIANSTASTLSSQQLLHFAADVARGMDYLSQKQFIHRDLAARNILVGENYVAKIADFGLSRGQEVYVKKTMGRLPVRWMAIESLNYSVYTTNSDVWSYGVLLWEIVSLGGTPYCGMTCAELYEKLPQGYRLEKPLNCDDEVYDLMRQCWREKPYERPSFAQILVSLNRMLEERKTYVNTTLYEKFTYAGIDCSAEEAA
Sequence of Non-receptor tyrosine-protein kinase TYK2 (Homo sapiens) (P29597 whole entry): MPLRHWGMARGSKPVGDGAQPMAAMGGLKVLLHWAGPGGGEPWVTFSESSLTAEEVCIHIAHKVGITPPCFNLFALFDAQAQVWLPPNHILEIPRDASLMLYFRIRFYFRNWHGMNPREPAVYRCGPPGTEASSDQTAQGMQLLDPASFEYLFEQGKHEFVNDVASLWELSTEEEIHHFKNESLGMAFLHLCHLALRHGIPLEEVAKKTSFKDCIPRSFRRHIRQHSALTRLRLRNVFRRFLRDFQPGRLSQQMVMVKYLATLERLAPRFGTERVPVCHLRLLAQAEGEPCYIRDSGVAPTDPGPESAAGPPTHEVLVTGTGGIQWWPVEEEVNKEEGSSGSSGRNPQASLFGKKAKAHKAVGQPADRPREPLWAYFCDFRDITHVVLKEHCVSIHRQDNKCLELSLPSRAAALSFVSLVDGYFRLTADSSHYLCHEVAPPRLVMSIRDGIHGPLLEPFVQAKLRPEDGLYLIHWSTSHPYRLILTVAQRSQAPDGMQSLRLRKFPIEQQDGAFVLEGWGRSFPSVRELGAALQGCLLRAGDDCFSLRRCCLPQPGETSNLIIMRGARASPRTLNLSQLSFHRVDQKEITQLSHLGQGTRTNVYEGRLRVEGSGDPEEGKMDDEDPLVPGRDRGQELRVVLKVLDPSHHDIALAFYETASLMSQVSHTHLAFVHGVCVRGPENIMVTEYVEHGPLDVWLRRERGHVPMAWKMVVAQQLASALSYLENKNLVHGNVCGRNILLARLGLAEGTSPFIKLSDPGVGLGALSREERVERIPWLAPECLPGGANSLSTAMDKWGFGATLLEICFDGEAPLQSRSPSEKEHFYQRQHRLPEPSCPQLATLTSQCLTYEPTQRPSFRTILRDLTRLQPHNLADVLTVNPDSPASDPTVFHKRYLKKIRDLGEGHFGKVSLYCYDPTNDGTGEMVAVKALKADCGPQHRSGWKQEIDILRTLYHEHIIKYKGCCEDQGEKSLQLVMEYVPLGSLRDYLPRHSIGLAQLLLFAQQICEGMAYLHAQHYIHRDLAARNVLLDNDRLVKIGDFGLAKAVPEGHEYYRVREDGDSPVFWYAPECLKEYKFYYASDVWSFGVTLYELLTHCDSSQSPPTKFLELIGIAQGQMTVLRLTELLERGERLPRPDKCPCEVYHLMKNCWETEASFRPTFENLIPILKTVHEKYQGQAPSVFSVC

SMILES | inhibition [1] [%] | inhibition [2] [%] | inhibition [3] [%] | inhibition [4] [%] | inhibition [5] [%] | inhibition [6] [%] | inhibition [7] [%] | inhibition [8] [%] | inhibition [9] [%] | inhibition [10] [%] | inhibition [11] [%] | inhibition [12] [%] | inhibition [13] [%] | inhibition [14] [%] | inhibition [15] [%] | inhibition [16] [%] | inhibition [17] [%] | inhibition [18] [%] | inhibition [19] [%] | inhibition [20] [%]
Cn1c(-c2nonc2N)nc2cnccc21 | 0.59 | 4.08 | 3.99 | 1.46 | 2.07 | 1.08 | 0.76 | 0.75 | 0.19 | 1.03 | 0.76 | 1.23 | 0.53 | 2 | 1.22 | 4.05 | 4.22 | -2.09 | 8.28 | 1.22
NC(=O)c1ccc2c(-c3ccnc(NCCCO)n3)c(-c3ccc(F)cc3)nn2c1 | -0.6 | 5.81 | 16.1 | 5.27 | 6.83 | 4.67 | 2.83 | 0.88 | 5 | 3.75 | 2.24 | 3.11 | 2.83 | 3.99 | 2.98 | 9.73 | 38.4 | -3.98 | 12.1 | 1.36
CC1=C(C(=O)Nc2ccc3[nH]ncc3c2)C(c2ccc(F)cc2)N=C(c2ccc(C(F)(F)F)nc2)N1 (stereo not given) | 0.81 | 3.03 | 7.4 | 2.65 | 2.49 | 1.86 | 7.12 | 1.17 | 1.16 | 4.01 | 4.07 | 1.02 | 1.46 | 2.88 | 3.8 | 3.02 | 4.16 | -0.65 | -4.56 | 4.97
CS(=O)(=O)CCNCc1ccc(-c2ccc3ncnc(Nc4ccc(OCc5cccc(C(F)(F)F)c5)cc4)c3c2)o1 | -0.03 | 6.62 | 4.52 | 3.37 | 4.84 | 0.64 | 5.33 | 0.49 | 0.96 | 2.16 | 7.21 | 4.9 | 17.5 | 3 | 10.1 | 5.9 | 5.59 | -2.56 | 8.3 | 3.79
Fc1cccc(COc2ccc(Nc3ncncc3C#Cc3ccccc3)cc2Cl)c1 | -0.97 | 4.69 | 4.11 | 1.87 | 2.11 | 1.37 | 9.13 | 1.84 | 3.24 | 2.85 | 2.13 | 2.56 | 5.8 | 2.81 | 6.63 | 1.94 | 3.56 | -4.7 | 8.47 | 2.33
